These results are taken from PubChem BioAssay AID493169 (National Center for Advancing Translational Sciences (NCATS), 2011).

The structures appear in SMILES notation. Results filed as inconclusive are left out. Entries that show only a call come without a potency. Calls of active or inactive are those of the source. Calls follow the shape of the dose curve; as a rule, active = well fitted inhibition curve with a large enough effect; inconclusive = small, poorly fitted or top-dose-only effect; inactive = flat fitted curve, though single readings scatter.

This experiment in a line: CHOP2 Reporter Counterscreen Assay for Inhibitors of Ubiquitin-specific Protease USP2a.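 Also: activated enterokinase alone at 50 pM in a cell-free format rather than USP2a or CHOP2; nearly all actives have a fitted effect of over 55% in size.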 In outline: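 Cell-free counterscreen with pre-activated enterokinase alone (50 pM final) in 20mM Tris-HCl pH 8.0, 2mM CaCl2, 2mM beta-mercaptoethanol, 0.05% CHAPS; compound preincubation 30 min RT, reporter substrate 25nM final, fluorescence read after 10 min (Ex 485/Em 531).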
Potency is read from the fitted curve at half-maximal effect.

In the case of `CC1=NN(C(=O)c2csc(C)c2C)C(O)(C(F)(F)F)C1` (stereo not given), the Potency entry was “inactive”. For `Cc1ccc(OCC(=O)Nc2ccc(N3CCCC3)cc2)cc1C` the value was 10 µM (active). For `COC(=O)c1c(O)c2c([nH]c1=O)CCCC2` the value was “inactive”; for `CC(=O)Nc1ccc(NC(=O)C2CCCN(S(=O)(=O)c3ccc(Cl)cc3)C2)cc1` (stereo not given), “inactive”. In the case of `COC(=O)c1[nH]c2ccc(C)cc2c1NC(=O)CN1CCCc2ccccc21`, the Potency was 10 µM (active). For `Clc1ccc2c(N/N=C/c3ccc(Br)cc3)ccnc2c1` the value was 7.94 µM (active); for `O=C(c1ccco1)N1CCN(C(c2cccs2)c2sc3ncnn3c2O)CC1` (stereo not given), “inactive”. Turning to `CCCC(=O)Nc1ccc(N2CCN(C(=O)c3cc4ccccc4o3)CC2)cc1`, the Potency entry is “inactive”. For `COc1ccc(OC)c(NC(=O)CSc2nc(O)cc(=O)n2CC(C)C)c1` the value was “inactive”; for `O=C(Nc1ccc2c(c1)OCO2)NC1(C(F)(F)F)Oc2ccccc2O1`, “inactive”. For `CCCCOC1(c2ccccc2)NC(=S)NN=C1c1ccccc1` (stereo not given) the value was “inactive”; for `Cc1ccc(S(=O)(=O)Nc2ccccc2-c2ccccc2NS(=O)(=O)c2ccc(C)cc2)cc1`, “inactive”; for `Cc1ccc(S(=O)(=O)Nc2ccc(N3CCOCC3)cc2)cc1`, “inactive”. For `O=C(CSc1nc2ccccc2[nH]1)Nc1ccc2c(c1)OCCO2` the value was “inactive”. With `COc1ccccc1N1C(=O)CC(N2CCc3ccccc32)C1=O` (stereo not given), the Potency result is “inactive”. For `Cc1nc2cc3ccccc3cc2c(=O)[nH]1` the value was “inactive”; for `Cc1ccc(CNC(=O)CCNS(=O)(=O)c2ccc(C)cc2)cc1`, “inactive”; for `NC(=O)c1ncc(C(F)(F)F)cc1Oc1cccc(F)c1`, “inactive”. For `CC(NC(=O)COc1ccccc1-c1ccccc1)c1ccccc1` (stereo not given) the value was “inactive”. For `CCC/C(O)=C1\C(=O)CC(C)(C)CC1=Nc1ccc(OC)cc1OC` the value was “inactive”. As for `Cc1cccn2c(=O)c3cc(C(=O)NCCN4CCOCC4)c(=N)n(CCN4CCOCC4)c3nc12`, the Potency entry is “inactive”. For `O=C(Nc1ccncc1)c1ccc(S(=O)(=O)Nc2ccccc2)cc1` the value was 3.55 µM (active); for `CC(=O)Nc1cc[n+](CC(=O)c2ccc(Cl)cc2)cc1`, “inactive”; for `COc1cc(/C=N/NC(=O)c2cc(-c3ccccc3)nc3ccccc23)ccc1O`, “inactive”.

`CC(C)Cn1c(SCC(N)=O)nnc1-c1cccc(S(=O)(=O)N2CCOCC2)c1`: the Potency result was “inactive”. In the case of `C=CCn1c(O)c(C(CC)=NCCN2CCOCC2)c(=O)[nH]c1=O`, the Potency entry was “inactive”. With `C=CCn1c(N)c(C(=O)NCc2cccnc2)sc1=S`, the Potency entry was “inactive”. For `C#CCOCCOCCOCCNc1nc(N2CCN(C(=O)CCCCCCCCCCNC(=O)[C@H]([C@@H](C)CC)n3cc(CCCCCN)nn3)CC2)nc(N2CCN(C(=O)CCCCCCCCCCNC(=O)[C@H]([C@@H](C)CC)n3cc(CCCCN=C(N)N)nn3)CC2)n1` the value was 2.24 µM (active). For `Cc1ccc(NS(=O)(=O)c2cccc(C(=O)OCC(=O)NCc3ccco3)c2)cc1` the value was 10 µM (active); for `CCOc1ccccc1C(=O)NC1CC2CCCC(C1)N2C1CC1` (stereo not given), “inactive”. For `Nn1c(Nc2ccccc2)nc2ccccc2c1=O` the value was “inactive”; for `Fc1ccc(-c2nnn(Cc3nc4ccccc4s3)n2)cc1`, “inactive”; for `Cc1cc(C(=O)OCC(=O)c2cccc([N+](=O)[O-])c2)c2cccc(C)c2n1`, “inactive”. On to `CCOc1ccc(C(=O)c2ccc(OCC)c(N)c2)cc1N`, for which the Potency result was “inactive”. For `O=[N+]([O-])c1cc(-c2ccc(/C=N\n3cnnc3)o2)cc([N+](=O)[O-])c1` the value was 10 µM (active); for `Cc1nn(CC(=O)Nc2cccc(S(N)(=O)=O)c2)c(C)c1[N+](=O)[O-]`, “inactive”.

On to `CN1CCN(S(=O)(=O)c2ccc(N3CCN(S(=O)(=O)/C=C/c4ccccc4)CC3)nc2)CC1`, for which the Potency entry is “inactive”. On to `N#Cc1cccc(C(=O)N(CCc2ccccc2)Cc2cccs2)c1`, for which the Potency result was “inactive”. For `CCOc1ccc(C=NNc2ccc(S(=O)(=O)Nc3ccccc3C(=O)O)cc2[N+](=O)[O-])cc1` the value was 11.2 µM (active); for `CCCOc1ccc(N2C(=O)CC(NCCc3ccc(S(N)(=O)=O)cc3)C2=O)cc1` (stereo not given), “inactive”; for `CC(C)(C)C1CCc2nc(NC(=O)Cc3cn4ccsc4n3)sc2C1` (stereo not given), “inactive”. For the compound `Cc1c(C(=O)NCc2c(F)cc(F)cc2F)oc2ccc(S(=O)(=O)N3CCOCC3)cc12`, the Potency entry is “inactive”. On to `O=C(CSc1ncn[nH]1)Nc1ccc(Br)cc1F`, for which the Potency entry was “inactive”.

Regarding `O=C(Nc1cccc(-c2nn[nH]n2)c1)c1ccc(Br)s1`, the Potency is 3.98 µM (active).

As to `CC[C@]12c3[nH]c4cc(-c5ccco5)ccc4c3CCN1C(=O)[C@@H](CC(=O)NC/C=C(\C)CCC=C(C)C)C[C@@H]2C(=O)N1CCN(C(=O)C2CC2)CC1`, the Potency result was “inactive”.
